Screens as filed in PubChem BioAssay.
Sampled rows, rich in hits. Any-hit rate of the full collection: about 31%.
CYP2C19 act: activators of human cytochrome P450 2C19. 96,000 tested, under 10 active. AID 1025. activation factor at 5 µM. recombinant CYP2C19, luciferin-H EGE luminescence; hits give high values; 0 = fully inhibited enzyme, 1 = untreated enzyme. P33261;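 active means activation factor of at least 2 at 5 µM in the primary screen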;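 further: 0 = wells with 2.5 mM tranylcypromine and 1 = vehicle-only wells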
CYP2C9 act: CYP2C9 (human) activation; P11712; recombinant CYP2C9, luciferin-H conversion, luminescence; hits give high values; factor 1 = untreated enzyme, 0 = blocked; activation factor at 5 µM; 1.4% of 96,000 active; AID 1024;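 active means activation factor of 2 or more for CYP2C9 at a 5 µM dose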;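 further: 0 = sulfaphenazole-blocked wells and 1 = vehicle-only wells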
CYP2C19 inhib: inhibitors of human CYP2C19. P33261. CYP2C19 Supersomes, luciferin-H EGE luminescence, 30 min. inhibition, % at 5 µM. 21% of 96,000 active. AID 778;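 active means CYP2C19 inhibition above a set limit at 5 µM in the primary screen, cut at about 50% in these data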;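 further: plate controls were negative control wells for no effect and 2.5 mM tranylcypromine positive control for full effect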
CYP2C9 inh: human CYP2C9 inhibition; inhibition, % at 5 µM; CYP2C9 Supersomes, luciferin-H conversion, luminescence; P11712; AID 777; 20% of 96,000 active;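 active means blocking of liver enzyme CYP2C9 beyond about 50% at 5 µM, limit read from the data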
PLAP activator: human PLAP activation. P05187. purified PLAP enzyme, luminescent substrate read-out; hits give high values. activation fold at 20 µM. 1.2% of 96,000 active; in the data active means activation fold above about 2
Target sequence (P05187 whole entry, looked up): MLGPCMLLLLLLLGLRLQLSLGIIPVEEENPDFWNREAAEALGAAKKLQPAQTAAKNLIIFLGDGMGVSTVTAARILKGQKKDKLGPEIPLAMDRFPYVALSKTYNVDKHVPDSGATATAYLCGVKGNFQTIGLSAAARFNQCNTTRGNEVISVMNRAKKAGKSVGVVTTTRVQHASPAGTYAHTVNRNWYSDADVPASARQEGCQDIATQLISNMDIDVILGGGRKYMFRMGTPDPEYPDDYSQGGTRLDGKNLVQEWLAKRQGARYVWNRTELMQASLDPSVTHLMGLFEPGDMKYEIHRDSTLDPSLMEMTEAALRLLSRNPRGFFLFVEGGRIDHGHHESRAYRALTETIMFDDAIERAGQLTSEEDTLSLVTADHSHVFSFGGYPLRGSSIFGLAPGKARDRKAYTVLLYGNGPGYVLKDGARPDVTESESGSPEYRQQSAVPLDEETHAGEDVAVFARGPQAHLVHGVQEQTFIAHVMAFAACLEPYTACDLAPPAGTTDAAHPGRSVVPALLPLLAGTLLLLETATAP
The depositor's hits bear a star.

SMILES	CYP2C19 act	CYP2C9 act	CYP2C19 inhib	CYP2C9 inh	PLAP activator
CCOC(=O)c1ccc(NC(=O)Cn2cc3c(n2)CCC(C)C3)cc1 (stereo not drawn)	0.8	0.9	19	11	0.9
COc1ccc(/C=C(/NC(=O)c2ccccc2)c2nc3ccccc3[nH]2)cc1OC	0.8	1	17	4	1.2
Cc1cc(C)nc(NS(=O)(=O)c2ccc(Br)s2)c1	0.5	0.8	52*	16	1.1
O=C(CSc1ccccn1)Nc1cccc(NC(=O)CSc2ccccn2)n1	0.9	0.4	13	55*	0.9
COCCn1c(SCC(=O)N2CCCc3ccccc32)nc2c(c1=O)SC(C)C2 (stereo not drawn)	0.7	0	34	95*	1.4
CCCn1c2c(c(O)c(C(=O)Nc3ccccn3)c1=O)CCCC2	1.2	1.1	-16	-12	1.2
CCCCN(C(=O)CNC(=O)c1ccco1)C(C(=O)NC1CCCC1)c1ccc(OC)cc1 (stereo not drawn)	0.6	0.9	39	12	1.2
CCOC(=O)C1CCCN(S(=O)(=O)c2cc(Br)cc3c2N(C(=O)C2CC2)CC3)C1 (stereo not drawn)	0.6	2.9*	38	-193	1.5
Cc1ccc(C(=O)NNC(=O)CSc2nnc(-c3ccncc3)n2-c2ccc(C)cc2)cc1	0.6	0.6	38	42	1.9
O=C(CN1C2CCC1CC(NC(=O)Nc1ccccc1)C2)NCc1ccco1 (stereo not drawn)	0.6	0.7	38	26	1.5
CCC(=O)Nc1ccc(NC(=O)c2ccc3c(c2)OCO3)cc1	0.9	0.9	9	14	0.9
CCOC(=O)C1CCN(C(=O)CN(c2ccc3c(c2)OCCO3)S(C)(=O)=O)CC1	1	1	0	-3	1
COc1ccc(-c2nnn(CC(=O)N(Cc3ccccc3Cl)C(C(=O)NCC3CCCO3)c3ccco3)n2)cc1OC (stereo not drawn)	0.8	0.1	19	92*	2*
Cc1ccc(Cn2c(NCCc3ccccc3)nc3c2c(=O)n(C)c(=O)n3C)cc1	1	0.9	1	13	1
COC(=O)c1cc(NC(=O)C2CC=CCC2C(=O)O)cc(C(=O)OC)c1 (stereo not drawn)	1	0.6	-5	38	1
COC(=O)c1ccc(OCC2c3cc(OC)c(OC)cc3CCN2C(=O)C2CC2)cc1 (stereo not drawn)	0.3	0.6	71*	45	1.5
Cc1ccccc1C(=O)NC(=S)Nc1ccccc1C(F)(F)F	0.9	1.1	8	-8	1.1
Cc1ccc2nc(CSc3nnc(Cc4cccs4)n3C3CCCCC3)cc(=O)n2c1	0.3	0.5	71*	52*	1.8
O=C1CC(c2ccco2)Cc2nc(Nc3ccc(F)cc3)ncc21 (stereo not drawn)	0.4	0.4	56*	59*	1.1
CCOC(=O)C(NC(=O)Nc1cccc(C)n1)(OCC(F)(F)F)C(F)(F)F (stereo not drawn)	0.8	0.6	20	38	0.8
Fc1ccc(-c2[nH]ncc2-c2nnnn2-c2ccccc2)c(F)c1	0.1	0.5	91*	51*	1.5
Cc1ccc(-c2nc3cc(NC(=O)C(C)C)ccc3o2)cc1	1	1	-2	-2	2.5*
Cc1ccc(NC2=NCC(=O)N2CCc2ccccc2)cc1C	0	0.5	98*	50	1.4
COCc1nnc(NC(=O)c2ccc(S(=O)(=O)N(C)C3CCCCC3)cc2)o1	1	0.2	-4	76*	1.7
O=C(N/N=C/c1ccc(O)cc1)c1csc2ccccc12	0.8	3*	19	-199	1.2
SMILES	CYP2C19 act	CYP2C9 act	CYP2C19 inhib	CYP2C9 inh	PLAP activator
COC(=O)c1ccc(C(=O)OC)c(NC(=O)CCc2ccc(C)o2)c1	0.5	0.6	51*	37	1.1
COc1cccc(Nc2nc(=O)[nH]nc2C)c1	1.1	1.1	-12	-12	0.8
CCOc1cc(N2C(=O)CC3CS(=O)(=O)CC32)c(OCC)cc1NC(=O)c1ccccc1 (stereo not drawn)	1.1	1	-10	-5	1.4
CCOc1ccc(C2=Cc3cc(OC)c(OC)cc3C(=C(Cl)Cl)O2)cc1	0.9	0.8	10	21	1.3
O=C(CSc1nc2ccc([N+](=O)[O-])cc2[nH]1)NC1CCCCC1	0.4	0.4	64*	62*	1.1
Fc1cccc(Cn2ccc(-c3ccc4c(c3)OCO4)n2)c1	0.1	0.1	95*	86*	0.8
CCC(CC)C(=O)Nc1cccc(C(=O)Nc2ccc3c(c2)OCO3)c1	0.2	0.1	84*	88*	0.9
CCCCC(=O)Nc1cccc(-c2nc3ncccc3o2)c1	0.7	0.6	32	36	0.9
COC(=O)C1=C(C)N(CCc2ccc(OC)c(OC)c2)C(=O)/C1=C\N(C)C	0.9	1	14	3	1.5
CSCC[C@H](NC(=O)OC(C)(C)C)c1nnc(SCC(=O)Nc2c(C)cccc2C)o1	0.9	0.4	8	58*	1.1
COc1cc2oc3ccccc3c2cc1N(CC(=O)N1CCCCC1)S(=O)(=O)c1ccc(C)cc1	1	0.6	1	38	1.1
O=S(=O)(c1ccc(Br)s1)N1CCN(c2ncccn2)CC1	0.6	0.4	38	61*	0.9
COc1cccc(C(=O)N(Cc2nc(-c3ccc(C)cc3)no2)C(C)C)c1	0.9	0.6	12	41	1.3
O=C(Cn1nnc(-c2ccc(S(=O)(=O)N3CCCC3)cc2)n1)NCC1CCCO1 (stereo not drawn)	0.7	0.3	26	70*	1
NC(=O)C1(N2CCCCC2)CCN(c2nc(-c3ccccc3)cs2)CC1	0	0.1	95*	88*	1.1
COCCCNC(=O)CN(c1cccc(Cl)c1)S(C)(=O)=O	0.9	1.3	14	-28	0.9
Cc1nnc(SCCN2C(=O)c3ccccc3C2=O)[nH]c1=O	1	0.9	0	12	0.8
Cc1cc(C)nc(SCC(=O)N/N=C/c2cccn2-c2ccc(O)cc2)n1	0.8	0.5	17	55*	1.1
O=C(NCc1ccc2c(c1)OCO2)c1ccc(CS(=O)(=O)c2cccc(C(F)(F)F)c2)o1	0.2	0.1	76*	94*	1
CN(C(=O)CSc1nnc2ccccn12)C1CCS(=O)(=O)C1 (stereo not drawn)	1	1.3	1	-34	0.9
COc1ccc(C(=O)Nc2ccccc2)cc1S(=O)(=O)Nc1cc(C)on1	1	0.9	-4	8	1.2
CCOC(=O)c1ccc(S(=O)(=O)N2CCN(CC3CC=CCC3)CC2)cc1 (stereo not drawn)	0.9	1	5	0	1.2
CCc1cc2c(-c3ccccc3)cc(=O)oc2c(CN2CCOCC2)c1O	0.2	0.1	78*	92*	1.3
Cc1c(C(=O)NCCN2CCOCC2)oc2ccccc12	0.5	0.9	54*	6	1.1
CCCn1cc(SCC(=O)NCc2ccc3c(c2)OCO3)c2ccccc21	0.7	0.6	28	42	0.9
COc1ccc(NC(=O)CSc2nncs2)cc1OC	0.9	1	13	1	0.9
O=C1OCCC1Sc1nc2ccccc2[nH]1 (stereo not drawn)	0.9	1	5	1	0.9
C=CCOn1c(=O)c(-c2cccs2)[n+]([O-])c2ccccc21	0.4	0.3	57*	68*	1.1
